Assay outcomes: PubChem BioAssay, Paczesny and Yang Labs, IUPUI and University of Michigan
ST2 IL33 inh: inhibitors of human ST2 (IL1RL1) binding to IL-33, primary screen, biochemical, AlphaLISA; Interleukin-1 receptor-like 1 (Homo sapiens), Q01638; AlphaLISA ST2-Fc/biotin-IL-33 interaction, 1 h; inhibition, % for hits at 17 µM; 78,000 compounds, 2.3% hits; AID 1259354, 2018; in the data active = inhibition above about 30%
Target sequence (Q01638 whole entry, looked up): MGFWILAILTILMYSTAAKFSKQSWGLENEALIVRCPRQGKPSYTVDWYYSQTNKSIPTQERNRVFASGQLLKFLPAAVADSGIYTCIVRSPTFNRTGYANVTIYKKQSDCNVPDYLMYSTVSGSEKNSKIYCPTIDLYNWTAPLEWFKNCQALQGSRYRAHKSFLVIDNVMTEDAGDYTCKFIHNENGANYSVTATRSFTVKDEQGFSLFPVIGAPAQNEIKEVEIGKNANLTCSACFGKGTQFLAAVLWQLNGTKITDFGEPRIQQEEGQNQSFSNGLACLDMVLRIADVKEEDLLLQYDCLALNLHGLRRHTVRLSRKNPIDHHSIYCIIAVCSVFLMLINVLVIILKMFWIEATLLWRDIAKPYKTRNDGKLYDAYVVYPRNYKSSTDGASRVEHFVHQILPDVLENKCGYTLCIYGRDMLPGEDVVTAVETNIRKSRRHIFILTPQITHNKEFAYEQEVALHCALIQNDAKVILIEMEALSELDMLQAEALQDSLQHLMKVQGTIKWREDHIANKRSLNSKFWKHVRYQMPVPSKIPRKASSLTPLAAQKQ
The depositor's hits bear a star; i = inactive. The sample as a whole holds a higher share of hits than the screen did.

SMILES | ST2 IL33 inh
COC(=O)c1c(NC(=O)COc2ccccc2Cl)sc2c1CCC(C)C2 (configuration not stated) | i
CCOc1cc(/C=C2/C=C(c3ccc(C)cc3)OC2=O)ccc1O | 31.0%*
CC1=C(C(=O)Nc2ccc(C)cc2C)C(c2cc(Cl)ccc2OC(F)F)n2nnnc2N1 (configuration not stated) | i
CCCCn1cnc2cc(NCc3ccc(Br)cc3)ccc21 | i
COc1ccc(CN2C[C@H](O)C[C@H]2c2nc(-c3ccc(OC(F)(F)F)cc3)no2)cc1 | 31.0%*
CC1CCCC(NC(=O)c2cc3cc4ccc(Cl)cc4nc3o2)C1C (configuration not stated) | 30.0%*
COc1cc(-c2ccc(NC(=O)c3ccco3)c(OC)c2)ccc1NC(=O)c1ccco1 | 31.0%*
O=C(O)c1ccc(CN2CCN(c3ccc([N+](=O)[O-])cc3)CC2)cc1 | i
COCCN1CCCC2(CCN(C(=O)c3scc4c3OCCO4)C2)C1=O (configuration not stated) | i
COc1ccc2c(c1)C(C)=CC(C)(C)N2C(=O)CN1C(=O)c2cccc([N+](=O)[O-])c2C1=O | i
COCC1(C(=O)NCCN2CCCOC2=O)CCC1 | i
COc1ccc(Br)cc1C=Nc1c(-c2ccco2)nc2ccccn12 | 30.0%*
O=[N+]([O-])c1cccc(-c2noc([C@@H]3C[C@@H](O)CN3Cc3cccs3)n2)c1 | 61.0%*
Cc1c(CC(=O)NCc2ccon2)c2c(n1CC(C)C)CC(C)(C)CC2=O | i
COc1ccc(Cl)cc1C(=O)Oc1cccc2cccnc12 | i
C[C@]12CC[C@@H]3c4ccc(O)cc4CC[C@H]3[C@@H]1CCC2=O | i
O=C1NN(c2ccc(F)cc2)C(=O)/C1=C\c1cccn1-c1ccc([N+](=O)[O-])cc1 | 31.0%*
O=C(/C=C/c1ccccc1)CC(O)CCc1ccccc1 (configuration not stated) | i
CC(=O)NCCc1c[nH]c2ccc([N+](=O)[O-])cc12 | i
Cc1sc(NC(=O)c2ccco2)c(C(=O)O)c1C | i
COc1cccc(OCC(O)CN2CCN(c3cc(Cl)ccc3C)CC2)c1 (configuration not stated) | i
CCN(CCn1cccn1)C(=O)c1cc(Cn2cnc3ccccc32)[nH]n1 | i
COCc1[nH]nc2c1C(c1cccc3ccccc13)C(C#N)=C(N)O2 (configuration not stated) | i
CCCc1cc(=O)oc2cc(OCC(=O)OC)ccc12 | i
CN1CCn2nc(C(=O)N(C)CCC(O)c3ccccc3)cc2C1 (configuration not stated) | i
SMILES | ST2 IL33 inh
CCOc1ccc(N=C2C(=O)N(CN3CCN(c4ccccc4)CC3)c3ccccc32)cc1 | i
CCCN1CCN(C(=O)c2sc3ncnc(N4CCCCC4C)c3c2C)CC1 (configuration not stated) | i
CCN1/C(=C2/N=C(c3ccccc3)OC2=O)C=Cc2ccccc21 | 56.0%*
COc1ccc(-c2csc(NC(=O)C3CC=CCC3C(=O)O)n2)cc1 (configuration not stated) | i
CCOc1cc(C2C(C#N)=C(N)Oc3cc(C)oc(=O)c32)cc([N+](=O)[O-])c1O (configuration not stated) | i
CCC(=O)Nc1ccc(-c2c(F)cccc2OC)c(C)n1 | i
O=C(NC1CC(=O)N(c2cccc(F)c2)C1)c1ccco1 (configuration not stated) | i
O=C(C1CC1)N1CCc2cc(Br)cc(S(=O)(=O)Nc3cccc(F)c3)c21 | i
CC1(C(=O)NCc2cccnc2)CCC(=O)N1Cc1ccc2c(c1)OCO2 (configuration not stated) | i
Nc1cc(=O)[nH]c2nnc(SCCc3ccccc3)n12 | i
COc1ccc(/C=C(/NC(=O)c2cccs2)C(=O)NC(C)(C)C)cc1OC | i
COc1ccc2c(c1OC)C(=O)OC2Nc1ccc(Cl)c(Cl)c1 (configuration not stated) | i
O=C(Nc1ccccc1)c1cccc(S(=O)(=O)NCc2ccccc2)c1 | i
Cc1ccsc1CN(C)c1cc(N2CCOCC2)ncn1 | i
O=S(=O)(Cc1noc([C@@H]2C[C@@H](O)CN2Cc2ccc(-c3ccccn3)cc2)n1)c1ccc(F)cc1 | i
CCOC(=O)C(CC)Sc1nc2c(c(=O)[nH]c(=O)n2C)n1C (configuration not stated) | i
CCN(C)c1ccc(/C=C2/C(=O)NN(c3cccc(Br)c3)C2=O)cc1 | 39.0%*
COc1ccc(CNc2c([N+](=O)[O-])c(=O)oc3ccccc23)cc1 | i
COc1ccc(NS(=O)(=O)c2ccc(NS(=O)(=O)c3ccc(C)cc3)cc2)cc1 | i
O=c1oc2c(CN3CCCC3)c(O)ccc2cc1-c1nc2ccccc2s1 | i
Brc1ccc(Nc2nc(-c3ccccn3)cs2)cc1 | i
O=C(c1cnn2c1CCCC2)N1[C@@H]2CC[C@H]1CC(O)C2 (some centres not stated) | i
Cc1ccc(-n2c(SCC(=O)Nc3cccc(Cl)c3)nc3c(c2=O)SCC3)cc1 | 31.0%*
O=[N+]([O-])c1ccc(NCCCN2CCOCC2)c(F)c1 | i
Cc1ccc(-n2c(SCC(=O)Nc3cccc(C(F)(F)F)c3)nc3c(c2=O)SCC3)cc1 | i
SMILES | ST2 IL33 inh
O=C1/C(=C/c2ccc(Cl)c([N+](=O)[O-])c2)Sc2ccccc21 | i
CN(CCc1nc2ccc(F)cc2[nH]1)C(=O)c1cn(CC2CCCCC2)nn1 | i
Nc1ccc2c(c1)S(=O)(=O)c1cc(N)ccc1O2 | i
O=C(CN1C(=O)C2CCCCN2C(=O)c2ccccc21)NCc1ccc(F)cc1 (configuration not stated) | 37.0%*
COc1ccccc1NC(=O)C(Cc1ccccc1)N1C(=O)c2ccccc2C1=O (configuration not stated) | i
CCc1ccc(S(=O)(=O)N2CCSC2c2ccccc2OC)cc1 (configuration not stated) | i
O=C(Nc1ccccc1C(F)(F)F)C1COc2ccccc2O1 (configuration not stated) | i
O=C(OC(c1ccccc1)c1nccc2ccccc12)c1cccs1 (configuration not stated) | i
O=C(CN1CCCN(S(=O)(=O)c2ccc(F)cc2)CC1)c1ccc2c(c1)OCO2 | i
CC(C)CNC(=O)NCCc1nc2cccnc2n1Cc1ccccc1 | i
COCCN(Cc1cccs1)C(=O)c1cc2ccccn2n1 | i
O=C1NC(=Nc2ccccc2Cl)S/C1=C/c1cc2c(cc1Cl)OCO2 | 31.0%*
O=C(CNS(=O)(=O)c1cccs1)NCc1cccnc1 | 79.0%*
c1ccc(OCc2noc(CN3CCC(c4ccncc4)CC3)n2)cc1 | i
O=C(CSc1nccc2ccccc12)c1ccccc1 | i
O=C(NCc1ccccc1)N1Cc2[nH]cnc2C[C@H]1c1nc(-c2ccc3c(c2)OCO3)no1 | i
O=C(COc1ccc(Br)cc1)Nc1ccc(F)cc1 | 39.0%*
Cc1ccsc1[C@@H]1CCN(C(=O)c2coc3c2C(=O)CCC3)C[C@H]1O | 32.0%*
Cc1cc(OCC(O)CN2CCN(c3ccc(F)cc3)CC2)ccc1Cl (configuration not stated) | i
O=C(O)C[C@@H]1CCN(C(=O)c2ccco2)C[C@@H]1CCN1CCN(c2ccccc2)CC1 | i
COC(=O)c1ccc(NS(=O)(=O)c2ccc(Br)s2)cc1 | i
COc1cc(/C=C2/NC(=O)NC2=O)cc(OC)c1O | i
c1ccc(-c2cn3c4ccccc4nc3n2CCN2CCOCC2)cc1 | i
COc1ccc(-c2ccnc(N)c2)c(OC)c1 | i
CCOc1ccccc1NC(=O)c1cc2cc(Br)ccc2oc1=O | i
